The record followed here is PubChem BioAssay (Tox21).

The structures appear in SMILES notation. “And” between values parts separate entries of the source, which are not always exact repeats. Identical values can stand only once. Records with an inconclusive call do not appear. A call without a number means that no potency is given here. The source made the active and inactive calls. Calls come from the whole dose curve.

Chain of Acetylcholinesterase (Homo sapiens) (P22303 whole entry, looked up): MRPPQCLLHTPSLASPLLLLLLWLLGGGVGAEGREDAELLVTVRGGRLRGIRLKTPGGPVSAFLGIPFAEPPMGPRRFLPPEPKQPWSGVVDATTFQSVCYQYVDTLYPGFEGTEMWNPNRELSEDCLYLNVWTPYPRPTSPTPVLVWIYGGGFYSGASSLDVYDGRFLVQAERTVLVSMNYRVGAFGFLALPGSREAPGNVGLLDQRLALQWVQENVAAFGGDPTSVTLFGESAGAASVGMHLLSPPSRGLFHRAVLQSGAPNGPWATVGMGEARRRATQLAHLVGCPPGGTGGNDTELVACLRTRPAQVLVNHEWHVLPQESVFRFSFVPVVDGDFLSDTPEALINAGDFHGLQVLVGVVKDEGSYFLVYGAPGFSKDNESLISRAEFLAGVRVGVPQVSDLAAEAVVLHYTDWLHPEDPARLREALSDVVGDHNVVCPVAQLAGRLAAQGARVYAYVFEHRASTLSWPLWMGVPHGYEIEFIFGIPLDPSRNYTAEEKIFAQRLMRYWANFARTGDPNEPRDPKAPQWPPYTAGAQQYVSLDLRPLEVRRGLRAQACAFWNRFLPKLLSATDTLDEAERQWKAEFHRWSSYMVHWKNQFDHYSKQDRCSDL

In one experiment the target is Acetylcholinesterase (Homo sapiens) (UniProt P22303). In words: Acetylcholinesterase (AChE) small molecule antagonists: fluorescence cell-based qHTS assay (AID 1347398). Note: nearly all actives have a fitted effect of over 50% in size. Note: potency is the fitted concentration of half-maximal effect. The settings on record: SH-SY5Y cells; Potency: AChE activity; outcome: AChE activity; series mostly up to 115 µM. Summed up:
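SH-SY5Y cells (2000/well), attached overnight, incubated with compound 30 min at 37 C. Acetylthiocholine plus Thiolite Green then added for 40 min at room temperature. Thiocholine fluorescence (Ex/Em 490/520 nm) reports cellular AChE activity.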
For `CNc1ccc([N+](=O)[O-])cc1`, the Potency result was “inactive”.

Turning to `Nc1ccccc1Nc1ccccc1`, the Potency result was “inactive”.

With `COC(=O)c1cc(Cl)ccc1NS(=O)(=O)C(F)(F)F`, the Potency result was “inactive”.

As to `CCCCCCCCCCCCOCCOCCOCCOCCOCCOCCOCCOCCOCCO`, the Potency entry was “inactive”.

`CCC1CO1` (configuration not stated): the Potency entry was “inactive”.

On to `COc1ccc(CN(CCN(C)C)c2ccccn2)cc1`, for which the Potency result is “inactive”.

On to `OC[C@H]1O[C@H](O[C@H]2O[C@H](CO)[C@@H](O)[C@H](O)[C@H]2O)[C@H](O)[C@@H](O)[C@@H]1O`, for which the Potency entry is “inactive”.

Regarding `O=C(O)Cc1c[nH]c2ccccc12`, the Potency result was “inactive”.

Regarding `CN(C)c1ccc(C(=C2C=CC(=[N+](C)C)C=C2)c2ccc(N(C)C)cc2)cc1`, the Potency is 19.9 µM (active) and 44.8 µM (active) and 15.5 µM (active).

As for `COc1cc(S(=O)(=O)Nc2ccccc2)c(OC)cc1N`, the Potency result is “inactive”.

Turning to `Nc1ccn([C@@H]2O[C@H](CO)[C@@H](O)[C@@H]2O)c(=O)n1`, the Potency result was “inactive”.

For `CCCCCCC(C)OC(=O)COc1nc(F)c(Cl)c(N)c1Cl` (configuration not stated), the Potency entry is “inactive”.

Turning to `CC(=O)CCC=C(C)C`, the Potency result is “inactive”.

For `c1ccc2ccccc2c1`, the Potency result is “inactive”.

On to `O=C(O)c1cc(C(=O)O)cc(S(=O)(=O)O)c1`, for which the Potency result is “inactive”.

Take `CCCCN(CCO)CCCC`: the Potency entry is “inactive”.

For `C[C@]12C(=O)OC(=O)[C@H]1[C@H]1C=C[C@@H]2C1`, the Potency result was “inactive”.

The target is the same in another experiment. In words: Acetylcholinesterase (AChE) small molecule antagonists: enzyme-based qHTS assay with human liver microsomes (AID 1347399). Note: nearly all actives have a fitted effect of over 60% in size. As to conditions: Potency: qHTS inhibition; outcome: qHTS inhibition; series mostly up to 115 µM. Summed up: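 Recombinant human AChE (50 mU/mL in the enzyme mix) and human liver microsomes (0.25 mg/mL final) were preincubated with compound and NADPH (0.25 mg/mL final) for 30 min at 37 C. Acetylthiocholine/DTNB was then added; thiocholine was read colorimetrically after 10 min at room temperature.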
With `CC(C)(CO)[C@@H](O)C(=O)NCCCO`, the Potency result was “inactive”.

In the case of `Nc1ccc(S(=O)(=O)Nc2nccs2)cc1`, the Potency result is “inactive”.

In the case of `CC/C=C\CC1=C(C)CCC1=O`, the Potency entry is “inactive”.

Consider `Cc1cc(C)c(C)c(O)c1`, for which the Potency result is “inactive”.

Regarding `CCCCNC(=O)NS(=O)(=O)c1ccc(N)cc1`, the Potency entry was “inactive”.

Regarding `Cn1c(N)nc2nc[nH]c2c1=O`, the Potency entry was “inactive”.

Take `CCCCCCCC`: the Potency result is “inactive”.

Consider `CC1(C)S[C@@H]2[C@H](NC(=O)[C@H](N)c3ccccc3)C(=O)N2[C@H]1C(=O)O`, for which the Potency result is “inactive”.

Regarding `C=CC(=O)OCCOC(=O)CCC(=O)O`, the Potency entry is “inactive”.

With `CCCCCCCCCCC(CO)CCCCCCCC` (configuration not stated), the Potency result was “inactive”.

Regarding `CCCC(=O)OC`, the Potency result was “inactive”.

Turning to `CC[C@]1(O)C[C@H]2CN(CCc3c([nH]c4ccccc34)[C@@](C(=O)OC)(c3cc4c(cc3OC)N(C=O)[C@H]3[C@@](O)(C(=O)OC)[C@H](OC(C)=O)[C@]5(CC)C=CCN6CC[C@]43[C@@H]65)C2)C1`, the Potency result was “inactive”.

`CC/C=C\CCOC(=O)CC`: the Potency entry is “inactive”.

With `CC(C)(O)c1coc(S(=O)(=O)NC(=O)Nc2c3c(cc4c2CCC4)CCC3)c1`, the Potency result was “inactive”.

As to `O=C(OCc1ccccc1)c1ccccc1O`, the Potency entry is “inactive”.

As for `COc1ccc2nc(S(=O)Cc3ncc(C)c(OC)c3C)[nH]c2c1` (configuration not stated), the Potency result was “inactive”.

In the case of `Oc1c(Cl)cc(Cl)c(Cl)c1Cl`, the Potency entry was “inactive”.

As for `Cc1occc1SSc1ccoc1C`, the Potency entry is “inactive”.

For `OCCOCC#CCOCCO`, the Potency entry is “inactive”.

For `CCC(C)OC(=O)c1ccc(O)cc1` (configuration not stated), the Potency entry was “inactive”.

For `CCCNC(C)(C)COC(=O)c1ccccc1`, the Potency result was “inactive”.

As for `O=C(O)C(=O)Nc1cccc(-c2nn[nH]n2)c1`, the Potency result is “inactive”.

Regarding `Cc1cccc(C)c1NC(=O)CC12CCCN1CCC2`, the Potency entry is “inactive”.

`CNc1ccc([N+](=O)[O-])cc1`: the Potency result was “inactive”.

For the compound `Nc1ccccc1Nc1ccccc1`, the Potency result is “inactive”.

Take `COC(=O)c1cc(Cl)ccc1NS(=O)(=O)C(F)(F)F`: the Potency result was “inactive”.

With `CCCCCCCCCCCCOCCOCCOCCOCCOCCOCCOCCOCCOCCO`, the Potency entry was “inactive”.

With `CCC1CO1` (configuration not stated), the Potency result is “inactive”.

With `COc1ccc(CN(CCN(C)C)c2ccccn2)cc1`, the Potency entry was “inactive”.

Take `OC[C@H]1O[C@H](O[C@H]2O[C@H](CO)[C@@H](O)[C@H](O)[C@H]2O)[C@H](O)[C@@H](O)[C@@H]1O`: the Potency entry is “inactive”.

With `O=C(O)Cc1c[nH]c2ccccc12`, the Potency entry was “inactive”.

In the case of `CN(C)c1ccc(C(=C2C=CC(=[N+](C)C)C=C2)c2ccc(N(C)C)cc2)cc1`, the Potency result was “inactive”.

As to `COc1cc(S(=O)(=O)Nc2ccccc2)c(OC)cc1N`, the Potency entry was “inactive”.

On to `Nc1ccn([C@@H]2O[C@H](CO)[C@@H](O)[C@@H]2O)c(=O)n1`, for which the Potency result was “inactive”.

Turning to `CCCCCCC(C)OC(=O)COc1nc(F)c(Cl)c(N)c1Cl` (configuration not stated), the Potency result is “inactive”.

For the compound `CC(=O)CCC=C(C)C`, the Potency result is “inactive”.

Regarding `c1ccc2ccccc2c1`, the Potency result was “inactive”.

As for `O=C(O)c1cc(C(=O)O)cc(S(=O)(=O)O)c1`, the Potency result is “inactive”.

`CCCCN(CCO)CCCC`: the Potency result is “inactive”.

Turning to `C[C@]12C(=O)OC(=O)[C@H]1[C@H]1C=C[C@@H]2C1`, the Potency result was “inactive”.
